Laboratory results as given in PubChem BioAssay.

biological target: Left-right determination factor 2 (Homo sapiens) (UniProt O00292); assay: small molecules binding LEFTY2 protein – biochemical, small-molecule microarray, 635 nm fluorescence scan, primary screen (AID 1110); conditions: higher = more signal
Sequence (O00292 whole entry, looked up): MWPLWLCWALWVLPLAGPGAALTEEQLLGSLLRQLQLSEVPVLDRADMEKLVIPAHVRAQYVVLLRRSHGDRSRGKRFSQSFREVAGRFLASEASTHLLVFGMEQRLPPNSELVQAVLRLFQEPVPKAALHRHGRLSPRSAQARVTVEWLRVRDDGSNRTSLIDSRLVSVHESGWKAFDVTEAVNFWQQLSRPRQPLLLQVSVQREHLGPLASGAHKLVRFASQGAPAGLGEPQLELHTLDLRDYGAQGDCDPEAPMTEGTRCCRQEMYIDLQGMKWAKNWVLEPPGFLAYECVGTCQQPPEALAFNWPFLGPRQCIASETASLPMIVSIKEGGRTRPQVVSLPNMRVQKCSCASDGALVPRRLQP

SMILES	composite z-score
COC(=O)[C@H]1N=C(c2ccc(OCCCO)cc2)O[C@H]1c1ccccc1CN=[N+]=[N-]	-1.16
C[N+](C)(C)CCCCNC(=O)[C@H]1C[C@H]2C(=O)NCC(=O)N2[C@H]1c1ccc(O)cc1	0.794
CN(C)CCCCCCNC(=O)[C@@H]1C[C@@H]2C(=O)NCC(=O)N2[C@@H]1c1ccc(O)cc1	0.932
COc1ccc(C#Cc2ccc3c(c2)[C@]2(C(=O)N3)[C@H](c3ccc(OCCO)cc3)N3[C@H](c4ccccc4)[C@H](c4ccccc4)OC(=O)[C@H]3[C@@H]2C(=O)N2CCN(c3ncccn3)CC2)cc1	0.201
[N-]=[N+]=NCc1ccccc1[C@H]1OC(c2ccc(OCCCO)cc2)=N[C@@]1(Cc1ccccc1)C(N)=O	-0.709
C#CCOC(=O)N[C@H](C=CCCCC)c1ccccc1	-0.0624
COc1cccc(C[C@H]2C[C@@H](CO[Si](C(C)C)(C(C)C)C(C)C)N3C(=O)[C@]4(C(C)=O)O[C@]23[C@H]2C(=O)N(C)C(=O)[C@H]24)c1	0.717
C=C(COC)/C(=C/C[C@@H](OC(=O)c1ccncc1)c1cccc(OCCO)c1)c1cc(C(=O)OC)ccc1OC	0.872
C[N+](C)(C)CCCC[C@@H]1NC(=O)[C@@H]2C[C@H](C(=O)NCCCCCNC(=O)CS)[C@H](c3cccc(OCCO)c3)N2C1=O	0.0926
CCCCCCCCCCC(O)C1C=CC2C(=O)NC(=O)C2N1Nc1ccccn1 (stereo unspecified)	-0.765
CCOC(=O)C[C@H]1[C@H](OC(=O)c2ccc(C(=O)c3ccccc3)cc2)[C@@H](NC(=O)C2CCCCC2)c2cc(OCCCO)ccc2N1C(=O)Cc1ccc(OC)cc1	0.0258
